CF NFkB inh: blocks PAF-induced NF-kB reporter in cystic fibrosis cells; KKLEB NF-kB-GFP reporter, GFP fluorescence overnight; inhibition, % at 5 µM; 360,000 compounds, 0.86% hits;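 active = at least 50% inhibition at 5 µM, scaled per plate between neutral and stimulator controls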;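 also: PAF is a Pseudomonas aeruginosa culture filtrate used as stimulus; plate controls were PAF-stimulated DMSO wells for no effect and unstimulated DMSO wells for full effect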
KKLEB tox: CF airway cell cytotoxicity counter-screen; KKLEB CF airway cells viability, ATPlite luminescence, overnight; active compounds read low; cells stimulated with P. aeruginosa culture filtrate; activity change (cytotoxicity), % at 5 µM; 360,000 compounds, 0.36% hits; AID 602141;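 active = corrected activity change at or below -50% at 5 µM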
Beta2AR agonist: activates human beta-2 adrenergic receptor causing internalization; Am2.2-beta2AR cells, FAP receptor internalization, flow cytometry; response, % (test concentration not listed); 340,000 compounds, 0.43% hits; AID 504454;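 active = response above a set limit, near 3 SD of response in nonfluorescent compounds, cut at about 42% in these data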
Target sequence (P07550 whole entry, looked up): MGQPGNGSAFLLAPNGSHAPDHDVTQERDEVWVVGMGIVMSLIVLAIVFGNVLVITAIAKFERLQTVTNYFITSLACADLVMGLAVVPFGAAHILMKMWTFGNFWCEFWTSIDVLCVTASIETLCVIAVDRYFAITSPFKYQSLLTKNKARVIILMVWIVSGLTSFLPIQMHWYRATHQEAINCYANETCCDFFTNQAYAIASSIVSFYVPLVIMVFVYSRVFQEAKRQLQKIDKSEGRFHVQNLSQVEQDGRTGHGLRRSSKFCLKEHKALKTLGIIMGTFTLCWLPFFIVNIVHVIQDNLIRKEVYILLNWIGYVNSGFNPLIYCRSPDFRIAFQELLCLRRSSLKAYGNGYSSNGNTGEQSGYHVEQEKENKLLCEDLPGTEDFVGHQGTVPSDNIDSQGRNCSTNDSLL
Peg3 prom inh: reduces Peg3 promoter-driven luciferase expression in HeLa; HeLa PEG-Prom luciferase reporter, luminescence, overnight; inhibition, % at 20 µM; 360,000 compounds, 1.7% hits; AID 588405;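 active = inhibition of at least 50% at 20 µM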
HIF-2a block: blocks HIF-2a reporter activity. 786-0 RCC cells HIF-2a reporter, luciferase luminescence, overnight. inhibition, % at 18.8 µM. 360,000 compounds, 0.72% hits;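 active = inhibition of the luminescence signal of 40% or more relative to plate controls, in a single-dose primary screen at 18.75 µM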
TRPM1 prom inh: reduces MITF-dependent TRPM1 promoter luciferase signal | SK-MEL-5 TRPM1 promoter luciferase, 24 h | inhibition, % at 12.5 µM | 330,000 compounds, 0.83% hits | AID 488899;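 active = mean inhibition across replicates of 60% or more, whatever share of single replicates reaches that level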
CF NFkB conf: confirmation of cystic fibrosis induced NF-kB inhibitors; shares compounds with CF NFkB inh; KKLEB CF airway cells, PAF-induced NF-kB-GFP fluorescence, overnight; inhibition, % at 5 µM; 1,300 compounds, 64% hits; AID 602472; in the data active = inhibition above about 40%;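 also: stimulus PAF is a Pseudomonas aeruginosa filtrate and not platelet activating factor; plate controls were DMSO wells with stimulus for no effect and unstimulated DMSO wells for full effect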
Active calls of the source: *. Hits are enriched below; roughly 2.8% of the tested compounds scored in any of these assays.

`COc1ccc2sc(-c3ccccc3OC)c(-c3ccc(SC)cc3)c2c1` gave HIF-2a block -11.
`O=C(C[C@@H]1CC[C@@H]2[C@H](COC[C@@H](O)CN2Cc2cc(F)ccc2F)O1)NCc1ccc(F)cc1` gave HIF-2a block 13.
Cc1ccc(S(=O)(=O)n2cc(-c3ccccc3)c3ccccc32)cc1 was read as CF NFkB inh 53*, KKLEB tox -12, Beta2AR agonist 23, Peg3 prom inh -8, HIF-2a block 0, TRPM1 prom inh 46 and CF NFkB conf 78*.
`O=C(OCc1cn([C@@H]2CN(C(=O)c3cccs3)[C@@H](c3ccc(Cl)cc3)C[C@H]2O)nn1)c1ccccc1` gave CF NFkB inh -23, KKLEB tox 5, Peg3 prom inh 0 and HIF-2a block 13.
For O=c1oc2ccc(Br)cc2cc1S(=O)(=O)c1ccc(F)cc1 the results were CF NFkB inh 58*, KKLEB tox -7, Beta2AR agonist -11, Peg3 prom inh 50*, HIF-2a block -21, TRPM1 prom inh 9 and CF NFkB conf 22.
For Cc1cc(C(=O)COC(=O)c2ccc[nH]c2=O)c(C)n1-c1ccc(F)cc1 the results were CF NFkB inh -3, KKLEB tox -9, Beta2AR agonist -5, Peg3 prom inh 3, HIF-2a block 21 and TRPM1 prom inh -34.
`C=CC[C@@H](CC(=O)N(CCO)Cc1ccccc1)C(=O)NC[C@H](OC(=O)[C@@H](CC=C)Cc1ccc(F)cc1)c1ccccc1` gave CF NFkB inh 73*, KKLEB tox -4, Beta2AR agonist 19, Peg3 prom inh 71*, HIF-2a block -12, TRPM1 prom inh 9 and CF NFkB conf 92*.
For CC1CCC(NC(=O)c2[nH]c(C(F)(F)F)nc2-c2ccccc2)CC1 (stereo not drawn) the results were CF NFkB inh -10, KKLEB tox 12, Peg3 prom inh 7 and HIF-2a block -2.
Screening O=C(COc1ccccc1)Nc1nc(-c2ccc(S(=O)(=O)N3CCOCC3)cc2)cs1 returned CF NFkB inh 4, KKLEB tox -2, Beta2AR agonist 5, Peg3 prom inh 24, HIF-2a block 18 and TRPM1 prom inh 12.
For COc1ccccc1C(CC(=O)Nc1ccccc1C)c1ccc(OC(C)C)cc1 (stereo not drawn) the results were CF NFkB inh -9, KKLEB tox -4, Beta2AR agonist -1, Peg3 prom inh 18, HIF-2a block 13 and TRPM1 prom inh -25.
For CCCCCCc1nc2nc(Cl)c(Cl)nc2[nH]1 the results were CF NFkB inh 60*, KKLEB tox 16, Peg3 prom inh -14, HIF-2a block -55 and CF NFkB conf 32.
`Cc1ccc(CSc2nccc(-c3c(C)nc4ccccn34)n2)cc1` gave CF NFkB inh 50*, KKLEB tox -11, Beta2AR agonist -4, Peg3 prom inh 32, HIF-2a block 14 and CF NFkB conf 63*.
Screening CC(=O)OC(C(=O)Nc1nncs1)c1ccccc1 (stereo not drawn) returned CF NFkB inh -13, KKLEB tox -6, Peg3 prom inh 7 and HIF-2a block -2.
`Nc1c(N(Cc2ccccc2)C(=O)COc2ccc([N+](=O)[O-])cc2)c(=O)[nH]c(=O)n1Cc1ccccc1` gave CF NFkB inh 20, KKLEB tox -9, Beta2AR agonist -2, Peg3 prom inh 5, HIF-2a block 8 and TRPM1 prom inh -37.
Screening c1cc2[nH]snc2c2nc(C3CC3)nc12 returned CF NFkB inh 74*, KKLEB tox 0, Beta2AR agonist 36, Peg3 prom inh -50, HIF-2a block -52, TRPM1 prom inh -1 and CF NFkB conf 68*.
CCC(CO)Oc1cc(NCc2cc(C)cc(C)c2)c2ncn(C(C)C)c2c1 (stereo not drawn) was read as CF NFkB inh 67*, KKLEB tox -4, Beta2AR agonist 10, Peg3 prom inh -20, HIF-2a block 3, TRPM1 prom inh 2 and CF NFkB conf 24.
`COc1ccccc1NC(=O)c1cc2c(CO)cnc(C)c2oc1=Nc1ccccc1` gave CF NFkB inh -1, KKLEB tox 4, Beta2AR agonist 7, Peg3 prom inh 40, HIF-2a block 13 and TRPM1 prom inh 4.
For COc1ccc(-c2cc(C(F)(F)F)nc(S(=O)(=O)CCCC(=O)Nc3cccnc3Cl)n2)cc1OC the results were CF NFkB inh 93*, KKLEB tox -41, Beta2AR agonist 34, Peg3 prom inh 106*, HIF-2a block -21, TRPM1 prom inh 79* and CF NFkB conf 88*.
For CCCCNC(=O)C1c2ccccc2OCC(=O)N1CC(F)(F)F (stereo not drawn) the results were HIF-2a block -1.
Screening COc1ccc(-c2cc(=O)oc3cc(OC(=O)C4CCCCC4)ccc23)cc1 returned CF NFkB inh 74*, KKLEB tox 0, Beta2AR agonist 3, Peg3 prom inh -13, HIF-2a block -7, TRPM1 prom inh 0 and CF NFkB conf 84*.
CC(C)Nc1ncnc2ccc(Br)cc12 was read as CF NFkB inh 70*, KKLEB tox -7, Beta2AR agonist -6, Peg3 prom inh 26, HIF-2a block 28, TRPM1 prom inh 9 and CF NFkB conf 85*.
For CCC(CO)Oc1cc(NCc2ccc(C)c(C)c2)c2ncn(C(C)C)c2c1 (stereo not drawn) the results were CF NFkB inh 52*, KKLEB tox -11, Beta2AR agonist -5, Peg3 prom inh 29, HIF-2a block 7, TRPM1 prom inh 4 and CF NFkB conf 12.
`CC(=O)Oc1ccc(-c2ccc(C(=O)OCC(=O)N(C)CC(=O)Nc3ccccc3Cl)cc2)cc1` gave CF NFkB inh 52*, KKLEB tox -44, Beta2AR agonist 4, Peg3 prom inh 5, HIF-2a block 13, TRPM1 prom inh 17 and CF NFkB conf 36.
For COc1ccc(C(=O)CCS(=O)(=O)c2ccc(F)cc2)cc1OC the results were CF NFkB inh 15, KKLEB tox -24, Beta2AR agonist 6, Peg3 prom inh 1, HIF-2a block 22 and TRPM1 prom inh 4.
